Screening results: PubChem BioAssay, National Center for Advancing Translational Sciences (NCATS)
The full list was thinned out, with hits kept by preference.
JMJD2E inh = blocks human JMJD2E demethylase activity | AID 2147 | Potency, µM (top dose mostly 57.1 µM), for inactives: at the top dose activity change, negative = inhibition, actives largely listed as inhibitors | JMJD2E catalytic domain, FDH-coupled NADH fluorescence (FDH is formaldehyde dehydrogenase) | 230,000 tested, 1.6% active; active = well fitted inhibition curve with a large enough effect, not every such curve was filed as active; inconclusive = small, poorly fitted or top-dose-only effect, or another doubt; inactive = no such curve, though single readings can be large or run the other way;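 also: 0% = wells with enzyme and -100% = buffer wells without enzyme; nearly all actives have a fitted effect of over 50% in size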
BLM helicase inh = Bloom syndrome helicase (human) inhibition; P54132; recombinant BLM DNA unwinding, fluorescence dequenching; Potency, µM (series often up to 56.1 µM), for inactives: top-dose activity change, negative = inhibition, hits mostly inhibitors; 350,000 tested, 0.2% active; AID 2528;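 also: plate controls were vehicle for no effect and no enzyme for full effect; nearly all actives have a fitted effect of over 35% in size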
APEX1 inh = inhibitors of human APE1 endonuclease; P27695; recombinant APE1, TAMRA/BHQ-2 abasic DNA cleavage fluorescence; Potency, µM (doses to about 65.8 µM), inactives show at the highest dose activity change, negative = inhibition, hits mostly inhibitors; 350,000 tested, 0.35% active;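 also: plate controls were vehicle for no effect and reference inhibitor for full effect; nearly all actives have a fitted effect of over 55% in size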
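Activity was derived from the fluorescence gain between first and third kinetic reads (60 s intervals, ex 525/em 598 nm) after 50 nM THF-abasic TAMRA/BHQ-2 duplex was added to 0.75 nM APE1 preincubated 15 min with compound.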
RECQ1 inh-1 = blocks DNA unwinding by human RECQ1; RECQ1 DNA unwinding, red fluorescence kinetic read; Potency, µM (highest dose often 57.3 µM), for the others: at the highest dose activity, negative = inhibition, most hits filed as inhibitors; 240,000 tested, 0.54% active; AID 2549;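 also: plate controls were vehicle for no effect and no enzyme for full effect; nearly all actives have a fitted effect of over 30% in size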
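RECQ1T1 50 nM; forked duplex (20 bp + 30-nt ss tails) 200 nM, ATP 2 mM final; pH 8.0, 2 mM MgCl2, 2.5 ug/ml poly(dI-dC); 15 min compound preincubation; discontinuous kinetic read over 2 h at RT.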
KAT2A inh = blocks human GCN5L2 histone acetyltransferase | GCN5L2 HAT assay, ThioGlo1 CoA-SH fluorescence | Potency, µM (highest dose often 58.9 µM), without a hit: at the top dose activity change, negative = inhibition, usual class: inhibitors | 390,000 tested, 0.21% active | AID 504327
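GCN5L2 (20nM final) in 50mM HEPES, 0.1mM EDTA pH 7.5, 0.01% Tween-20 was preincubated 15 min at room temperature with compound, then given ThioGlo1 (50uM), H3(1-25) peptide (75uM) and acetyl-CoA (70uM); CoA-thiol fluorescence (Ex340/Em540) was read at 0 and 20 min.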
TDP1 inh = blocks human tyrosyl-DNA phosphodiesterase 1; recombinant TDP1, AlphaScreen DNA substrate cleavage; Potency, µM (doses to about 130 µM), for the others: top-dose activity change, negative = inhibition, most hits filed as inhibitors; 350,000 tested, 0.28% active; AID 485290; also: nearly all actives have a fitted effect of over 40% in size
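Recombinant E. coli-expressed Tdp1 (1 nM) preincubated with compound 15 min at RT, then 5'-biotin/3'-phosphotyrosine-FITC DNA substrate (15 nM) added for 5 min. AlphaScreen beads (10 ug/ml) added, 10 min RT; tyrosine-FITC cleavage read as signal loss.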
RECQ1 conf = confirmation of human RECQ1 helicase inhibitors; Potency, µM (titrated, usually from 229 µM), for the others: at the top dose activity change, negative = inhibition, most hits filed as inhibitors; 610 tested, 28% active; RECQ1 helicase DNA unwinding, fluorescence; AID 2708; shares compounds with RECQ1 inh-1; also: nearly all actives have a fitted effect of over 45% in size
ADP FP counter = displaces ADP in a fluorescence polarization counter-screen for RECQ1 hits; shares compounds with RECQ1 inh-1; ADP fluorescence polarization displacement counterscreen; Potency, µM (highest dose often 228 µM), for inactives: at the highest dose activity change, negative = inhibition, usual class: inhibitors; 530 tested, 27% active; also: nearly all actives have a fitted effect of over 45% in size
RECQ1 inh-2 = RECQ1 helicase inhibition confirmed, round 2; AID 504841; recombinant RECQ1 DNA unwinding, red fluorescence; shares compounds with RECQ1 inh-1; 1,100 tested, 15% active; Potency, µM (highest dose often 119 µM), inactives show top-dose activity, negative = inhibition, hits mostly inhibitors; also: nearly all actives have a fitted effect of over 50% in size
* hit, by the source's call; [ ] = dose if it differs, or a comment. Unless noted, calls follow the shape of the dose curve; as a rule, active = well fitted curve in the direction sought with a large enough effect; inconclusive = small, poorly fitted or top-dose-only effect, or another doubt; inactive = no such curve, though single readings can be large; an effect the other way counts as inactive or inconclusive. Unless noted, % is scaled to controls: 0 for no effect and ±100 for the full control effect; potency is read from the fitted curve at half-maximal effect.

Screening CCc1nnc(NS(=O)(=O)c2ccc(NC(=S)NC(=O)/C=C/c3ccc(C(C)C)cc3)cc2)s1 returned JMJD2E inh -11%, BLM helicase inh -20%, APEX1 inh -5%, RECQ1 inh-1 inconclusive, KAT2A inh -27%, TDP1 inh -10% and RECQ1 inh-2 inconclusive.
Screening CCOc1ccc(/C=C/C(=O)c2cc(Br)ccc(=O)c2O)cc1 returned JMJD2E inh 32µM*, BLM helicase inh -17%, APEX1 inh 21%, RECQ1 inh-1 22µM*, KAT2A inh -20%, TDP1 inh 11% and RECQ1 inh-2 inconclusive.
For [O-][n+]1c(/C=C/c2ccccc2)ccc2ccccc21 the results were BLM helicase inh -4%, APEX1 inh -8% and KAT2A inh -7%.
For COc1cc(C(C)=O)ccc1COc1ccc(C(=O)OCC(=O)NC2CCS(=O)(=O)C2)cc1OC (stereo unspecified) the results were JMJD2E inh 4%, BLM helicase inh 0%, APEX1 inh -3%, RECQ1 inh-1 32µM*, KAT2A inh 1%, TDP1 inh 4% and RECQ1 inh-2 -9%.
Cc1n[nH]c(C)c1N1C(=O)c2cccc3c(N4CCCCCC4)ccc(c23)C1=O was read as JMJD2E inh -11%, BLM helicase inh -4%, APEX1 inh -2%, RECQ1 inh-1 28µM*, KAT2A inh 0%, TDP1 inh 3% and RECQ1 inh-2 79µM*.
Screening CN1CCC(NC(=O)c2cnn3c2NC(=C2CC2)C=C3C(F)F)CC1 returned APEX1 inh 14%.
For CN(C)CC(O)Cn1c2ccc(Br)cc2c2cc(Br)ccc21 (stereo unspecified) the results were APEX1 inh -7%, RECQ1 inh-1 -5%, KAT2A inh inconclusive and TDP1 inh 7%.
For COCCn1c(N)c(C(=O)NCC2CCCO2)c2nc3ccccc3nc21 (stereo unspecified) the results were JMJD2E inh inconclusive, BLM helicase inh inconclusive, APEX1 inh inconclusive, RECQ1 inh-1 inconclusive, KAT2A inh inconclusive, TDP1 inh 2% and RECQ1 inh-2 -10%.
`O=C1OC(c2ccc(F)cc2)=C/C1=C\c1ccc(O)cc1` gave BLM helicase inh -4%, APEX1 inh -16%, KAT2A inh -12% and TDP1 inh 2%.
For Cc1cc(C)cc(OCc2cc(=O)n3c4c(sc3n2)CCCC4)c1 the results were BLM helicase inh -5%, KAT2A inh 0% and TDP1 inh 4%.
For CCN1CCN(C(=O)c2sc3ncnc(N4CCc5ccccc5C4)c3c2C)CC1 the results were JMJD2E inh -24%, BLM helicase inh -1%, APEX1 inh 24%, RECQ1 inh-1 28µM*, KAT2A inh -1%, TDP1 inh 1% and RECQ1 inh-2 -14%.
For O=C(O)c1cccc(NC(=S)NC(=O)c2ccc(-c3ccccc3)cc2)c1 the results were JMJD2E inh -14%, BLM helicase inh -2%, APEX1 inh -6%, RECQ1 inh-1 inactive, KAT2A inh -1% and TDP1 inh -2%.
For O=C1CSC(=S)N1/N=C/c1cc(Br)ccc1O the results were BLM helicase inh -4%, APEX1 inh 3%, KAT2A inh inconclusive and TDP1 inh 10%.
O=C(CSc1nc2ccccc2o1)N/N=C/c1ccccc1 was read as JMJD2E inh 10%, BLM helicase inh -3%, APEX1 inh 1%, RECQ1 inh-1 0%, KAT2A inh 13% and TDP1 inh -1%.
Screening CCc1cc(C(=O)c2ccc(OC)cc2)c(NC(=O)CCC(=O)O)s1 returned JMJD2E inh 1%, BLM helicase inh -2%, APEX1 inh 0%, RECQ1 inh-1 inactive, KAT2A inh -4%, TDP1 inh 5%, RECQ1 conf 8% and ADP FP counter -15%.
O=C(c1ccccc1)c1c2c(cc3sc4ccccc4[n+]13)-c1cccc3cccc-2c13 was read as JMJD2E inh 16µM*, BLM helicase inh -16%, APEX1 inh inconclusive, RECQ1 inh-1 14µM*, KAT2A inh -9%, TDP1 inh 5% and RECQ1 inh-2 32µM*.
`CC(C)(C)OC(=O)N1CCN(c2nc(-c3cccs3)nc3ccccc23)CC1` gave TDP1 inh -1%.
O=C(c1ccc(Nc2nccc(-c3cc4ccccc4s3)n2)cc1)N1CCC(N2CCCC2)CC1 was read as BLM helicase inh inconclusive, APEX1 inh -7%, RECQ1 inh-1 inconclusive, KAT2A inh 0%, TDP1 inh 19% and RECQ1 inh-2 25µM*.
Screening O=C(CC1N=C2c3ccccc3N=C(SCc3ccc(Cl)cc3)N2C1=O)NCc1ccco1 (stereo unspecified) returned JMJD2E inh inconclusive, BLM helicase inh -14%, APEX1 inh 13%, RECQ1 inh-1 inconclusive, KAT2A inh -9%, TDP1 inh 3% and RECQ1 inh-2 inconclusive.
For O=Nc1c(O)[nH]c2ccc(F)cc12 the results were JMJD2E inh 3%, BLM helicase inh -2%, APEX1 inh 1%, RECQ1 inh-1 -3%, KAT2A inh -14% and TDP1 inh -3%.
